Source: PubChem
An excerpt weighted towards active compounds, which were near 21% of everything screened.
Pf growth 48h = P. falciparum growth inhibition at 48 hours (one generation). P. falciparum luciferase growth in erythrocytes, 48 h. Potency, µM (series often up to 28.7 µM), for the others: at the top dose activity change, negative = inhibition, most hits filed as inhibitors. 310,000 compounds, 5.9% hits; also: potency is read from the fitted curve at half-maximal effect; % is scaled to controls: 0 for no effect and ±100 for the full control effect
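Read-out is firefly luciferase luminescence from an integrated reporter in P. falciparum, so falling signal marks reduced parasite growth. Infected erythrocytes were at 2% hematocrit and 0.1% parasitemia (final) in Albumax-supplemented RPMI 1640.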
Pf growth 96h = P. falciparum growth inhibition at 96 hour, primary screen for plastid delayed-death inhibitors; Potency, µM (top dose mostly 28.7 µM), for the others: top-dose activity change, negative = inhibition, hits mostly inhibitors; P. falciparum luciferase reporter growth, 96 h; 320,000 compounds, 6.9% hits; also: potency is read from the fitted curve at half-maximal effect; % is scaled to controls: 0 for no effect and ±100 for the full control effect
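Readout is luminescence from an integrated firefly luciferase in P. falciparum. Red cells, 2% hematocrit and 0.05% parasitemia final, were cultured with compound through two parasite generations (96 hours) at 37 C, 5% CO2.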
Cycloheximide cs = affects cycloheximide protein synthesis inhibition readout, counter-screen. 300,000 compounds, 12% hits. AID 2314. cell reporter, cycloheximide protein synthesis inhibition counterscreen. max response, %; in the data active = max response mostly above about 13%, no sharp cut-off; inactive = mostly below about 14%; also: read at 38.3 µM for the half of the compounds with a filed dose; 0% is about no effect
Sm TGR inh = S. mansoni TGR enzyme inhibition; purified TGR, DTNB reduction, TNB absorbance 405 nm; Potency, µM (series often up to 114 µM), for inactives: top-dose activity change, negative = inhibition, most hits filed as inhibitors; 360,000 compounds, 3% hits; also: potency is read from the fitted curve at half-maximal effect; % is scaled to controls: 0 for no effect and ±100 for the full control effect; nearly all actives have a fitted effect of over 60% in size
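First, TGR (20 nM dispensed) and NADPH were mixed with compound. Second, a 15 min room-temperature incubation followed. Third, further NADPH and then DTNB were added to start the reaction. Finally, TNB absorbance was monitored kinetically.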
Shiga toxin inh = Shiga toxin inhibition. Vero cells, Shiga toxin protein synthesis inhibition reporter. inhibition, % at 38.7 µM. 290,000 compounds, 9.2% hits. AID 2315; in the data active = inhibition mostly above about 28%, no sharp cut-off; inactive = mostly below about 43%; also: 0% is about no effect
NS1 function inh = blocks influenza NS1 protein function; Potency, µM (top dose mostly 46.1 µM), without a hit: top-dose activity, positive = more growth; 270,000 compounds, 0.4% hits; calls by dose curve; also: potency is read from the fitted curve at half-maximal effect; actives are rising curves; nearly all actives have a fitted effect of over 50% in size
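S. cerevisiae expressing influenza A NS1, grown in glucose, washed, then diluted 1:100 into pH 6.0 -URA galactose medium with 23 nl compound. Growth recovery read as OD600; NS1-free strain serves as control.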
NS1 inh valid = validation of influenza NS1 protein function inhibitors. influenza NS1 function cell assay, 15-point titration. activity change, negative = inhibition, % at 32.9 µM. 1,400 tested, under 10 active. shares compounds with NS1 function inh; calls by dose curve; also: 0% is about no effect
PR8 titer = influenza virus titer reduction, NS1 project; AID 504647; virus titer (log TCID50), log10 TCID50 at 5 µM; 95 compounds, 30% hits; MDCK infected influenza A/PR/8/34, virus titer TCID50; hits give low values; shares compounds with NS1 function inh; call rule not given here
* = called active by the depositor; ? = inconclusive; nt = no result shown; [ ] = another dose, or the depositor's remark. Unless noted, calls follow the shape of the dose curve; as a rule, active = well fitted curve in the direction sought with a large enough effect; inconclusive = small, poorly fitted or top-dose-only effect, or another doubt; inactive = no such curve, though single readings can be large; an effect the other way counts as inactive or inconclusive.

SMILES	Pf growth 48h	Pf growth 96h	Cycloheximide cs	Sm TGR inh	Shiga toxin inh	NS1 function inh	NS1 inh valid	others
Cc1onc(-c2ccccc2Cl)c1C(=O)N(Cc1nc(-c2ccccc2)no1)C1CCCCC1	nt	?	5.5	7.1%	11.2	10µM*	-22.9
COc1ccc(N=C2SC(CC(=O)Nc3ccccc3OC)C(=O)N2Cc2ccco2)cc1 (centres undefined)	-77.6%	?	24.5*	50.1µM*	39.7*	10µM*	-13.6
O=[N+]([O-])c1c(Nc2ccc(O)cc2)cc(N2CCOCC2)c2nonc12	16.1%	255.0%	3.0	-7.6%	7.6	8.2%	nt
O=C1CCCc2sc3c(c2N1)CCCCC3	15.7%	-1.5%	4.2	3.4%	31.9	-13.6%	nt
Cc1cc(C(=O)Nc2nnc(-c3ccccc3)s2)no1	?	0.4%	10.7	-3.7%	15.4	?	?
O=C(c1cc([N+](=O)[O-])ccc1Cl)N1CCN(Cc2ccc3c(c2)OCO3)CC1	-2.1%	-66.7%	-1.7	-3.8%	-22.3	0.0%	nt
CCOc1cc(-c2nc(-c3ccc(-c4ccccc4)nc3OCC)no2)cc(OCC)c1OCC	nt	nt	nt	3.6%	nt	nt	nt
COc1ccc(S(=O)(=O)n2nc(OC(=O)c3c(-c4ccccc4Cl)noc3C)cc2N)cc1	8.7%	55.4%	7.2	0.0%	-6.4	10µM*	-1.0
COc1ccc2[nH]c3c(=O)n(/N=C/c4ccc(OC)c(CN5CCCC5)c4)c(C)nc3c2c1	?	?	-2.6	?	-5.5	8.2%	nt
Cc1nc([N+](=O)[O-])c(C(=O)OCc2ccccc2F)n1C	3.9%	?	8.4	11.7%	6.0	nt	nt
CCn1c(=O)c2cc(C(=O)N(CC(C)C)CC(C)C)sc2c2ccccc21	nt	nt	nt	10.4%	nt	nt	nt
CCN1CCCC1CN(Cc1cc2ccc(C)c(C)c2[nH]c1=O)C(=O)Nc1ccccc1OC (centres undefined)	-0.2%	?	7.7	-1.2%	24.8	10.3%	nt
Cc1ccnc(NC(=O)CCC(=O)N(CC(=O)NC2CCCCC2)c2ccc3c(c2)OCO3)c1	-9.9%	-12.1%	8.0	0.8%	34.4	22.4µM*	-8.9
CC(C)OC(=O)/C(=C\C=C\c1ccccc1)NC(=O)c1ccccc1	11.7µM*	10.2%	8.6	22.2%	14.5	?	-3.0
CCCn1nnc(NC(=O)C(c2ccccc2)c2ccccc2)n1	-4.3%	-13.5%	-2.6	3.0%	20.6	2.0%	nt
Cc1cccc2sc(N(Cc3cccnc3)C(=O)Cc3ccccc3)nc12	nt	nt	nt	1.5%	nt	nt	nt
Cc1ccccc1-c1n[nH]c(=S)o1	21.8%	11.6%	-4.1	4.1%	24.1	-211.2%	nt
CCC(=O)N1CCc2cc(Br)cc(S(=O)(=O)N(C)c3ccc(OC)cc3OC)c21	?	16.2%	-6.2	-4.8%	-12.3	nt	nt
OCc1ccnc2c(O)cccc12	2.33µM*	?	3.7	14.1µM*	21.4	8.91µM*	-35.7
Clc1cccc(CN2CCCCCC2)c1Cl	-13.9%	0.0%	-2.9	76.0%	3.4	-0.3%	nt
Cc1cccc(-c2nc3ccccc3c(=O)n2-n2cccc2)c1	-1.8%	9.0%	-2.6	0.0%	-11.3	1.8%	nt
Cc1ccccc1OCC(=O)Nc1ccc(S(=O)(=O)N(Cc2ccccc2)c2ccccc2)cc1	nt	nt	nt	-2.1%	nt	nt	nt
Cc1cc2c(cc1C)[n+](C)cn2CC(O)COCc1ccccc1 (centres undefined)	-11.5%	?	3.5	3.4%	19.2	2.4%	nt
Cc1onc(-c2ccccc2Cl)c1C(=O)Nc1nnc(-c2cccc([N+](=O)[O-])c2)s1	?	?	0.5	-12.5%	8.5	10µM*	-1.2
CN(C)c1ccc(C(=O)OCC(=O)N2CCOCC2)cc1	0.0%	121.4%	23.5*	11.8%	38.5	?	3.3
SMILES	Pf growth 48h	Pf growth 96h	Cycloheximide cs	Sm TGR inh	Shiga toxin inh	NS1 function inh	NS1 inh valid	others
CCn1c2ccccc2c2cc(N=C3SC(CC(=O)Nc4ccccc4OC)C(=O)N3C)ccc21 (centres undefined)	?	?	-3.2	-0.6%	-20.6	3.98µM*	-25.3
CCc1nnc(NS(=O)(=O)c2ccc(NC(=O)c3cc(Cl)ccc3[N+](=O)[O-])cc2)s1	18.0%	-0.3%	-4.4	-8.3%	-7.3	11.2µM*	28.7	PR8 titer=8.33
COc1ccc(CNC(=O)Cc2coc3ccc(C)cc23)cc1	nt	nt	nt	-0.6%	nt	nt	nt
O=C(N/N=C/c1ccc2c(c1)OCO2)c1cc(-c2ccc(F)cc2)nc2ccccc12	20.1%	?	50.4*	1.3%	91.7*	?	-0.9
C=CCn1c(-c2oc3nc(-c4ccccc4)cc(-c4ccccc4)c3c2N)n[nH]c1=S	?	?	15.0	6.5%	-2.9	1.12µM*	-7.2
COc1ccc(-n2c(=S)[nH]c3cc(C(=O)NCc4ccco4)ccc3c2=O)c(OC)c1	nt	?	-1.7	-4.9%	-22.3	12.6µM*	4.1
Cc1nc(Nc2nc(CSc3nc4ccccc4[nH]3)cc(=O)[nH]2)nc2ccccc12	?	9.28µM*	-4.7	-3.5%	-15.6	14.1µM*	13.2
COc1cc(NC(=O)COC(=O)CO/N=C(\C)c2ccc3c(c2)OCO3)cc(OC)c1	12.1%	6.2%	nt	-0.6%	nt	nt	nt
O=S(=O)(Nc1cccc(-c2ccc(N3CCCCCC3)nn2)c1)c1cccc(F)c1	39.8%	-1.8%	39.8*	-5.2%	115.7*	?	-3.1
O=C(CCCc1nc(-c2ccco2)no1)Nc1ccccc1[N+](=O)[O-]	nt	nt	nt	-0.2%	nt	nt	nt
COc1ccc(C2Nc3ccccc3C(=O)N2Cc2ccco2)cc1COc1ccc(NC(C)=O)cc1 (centres undefined)	?	10.4µM*	2.8	?	-8.0	12.6µM*	9.6
COC(=O)CSc1nc2c(cnn2-c2ccc(F)cc2)c(=O)[nH]1	29.8%	51.0%	1.3	7.1%	-3.9	-1.4%	nt
CCOC(=O)Cc1nnc(NC(=O)CSc2nc3ccccc3[nH]2)s1	1.0%	10.5%	3.0	0.2%	3.5	2.2%	nt
CCOC(=O)N1CCC(NC(=O)c2ccccc2C(=O)O)CC1	5.86µM*	0.0%	-2.0	0.6%	-4.3	?	-2.5
CCOC(=O)c1c(C)[nH]c(C)c1S(=O)(=O)NCC(=O)Nc1cccc(Cl)c1	nt	nt	nt	13.1%	nt	nt	nt
